Assay results: PubChem BioAssay (NCATS)
Inconclusive results are not listed. Calls of active or inactive are those of the source. Calls come from the whole dose curve; as a rule, active = well fitted cell-killing curve with a large enough effect; inconclusive = small, poorly fitted or top-dose-only effect; inactive = flat fitted curve, though single readings scatter.

Assay: qHTS of pediatric cancer cell lines to identify multiple opportunities for drug repurposing: Primary screen for control Hh wild type fibroblast cells (AID 1347106);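 note: a drop in luminescence marks cytotoxicity and a rise apparent proliferation; nearly all actives have a fitted effect of over 55% in size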
Conditions: Hh wild-type fibroblast viability, CellTiter-Glo luminescence, 48 h; series mostly up to 46 µM; activity change, negative = cytotoxic: at the top concentration
In short: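 Viability after 48 h compound treatment at 37C, 500-1,000 cells/well, read as ATP luminescence with CellTiter-Glo. Primary screens used 11-point (MIPE, 0.78 nM-46 µM) or 8-point (NPC, 0.59 nM-46 µM) final concentrations; follow-up screens used 11-point dilutions.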
% is set by controls: 0 for no effect and ±100 for the full control effect.

Q: With `O=C1c2cccc(O)c2C(=O)c2c(O)cccc21` as the compound, how does the “activity change, negative = cytotoxic” value read?
A: 7.45% (inactive)

Q: With `CCCCCOC(=O)Nc1nc(=O)n([C@@H]2O[C@H](C)[C@@H](O)[C@H]2O)cc1F` as the compound, how does the “activity change, negative = cytotoxic” value read?
A: 3.85% (inactive)

Q: With `NC(=O)c1ccc([N+](=O)[O-])cc1Cl` as the compound, how does the “activity change, negative = cytotoxic” value read?
A: -4.48% (inactive)

Q: Which “activity change, negative = cytotoxic” value does the source give for `CN(C(=O)c1c(O)c2ccccc2n(C)c1=O)c1ccccc1` here?
A: 11.7% (inactive)

Q: With `COc1nccnc1NS(=O)(=O)c1ccc(N)cc1` as the compound, how does the “activity change, negative = cytotoxic” value read?
A: 4.23% (inactive)

Q: Which “activity change, negative = cytotoxic” value does the source give for `COc1ccc(C(=O)N2CCN(CC(=O)N3CCOCC3)CC2)cc1` here?
A: 3.88% (inactive)

Q: Which “activity change, negative = cytotoxic” value does the source give for `CCc1cccc(CC)c1NC(=O)CN(CC(=O)O)CC(=O)O` here?
A: 13.9% (inactive)

Q: For `CNCc1ccccc1`, which “activity change, negative = cytotoxic” value is on record?
A: 10.3% (inactive)

Q: For `COc1cc(O)cc(O)c1`, which “activity change, negative = cytotoxic” value is on record?
A: -3.28% (inactive)

Q: For `O=C(O)Cn1c(C(=O)Nc2nc(-c3ccccc3Cl)cs2)cc2ccccc21`, which “activity change, negative = cytotoxic” value is on record?
A: 2.33% (inactive)

Q: With `Cc1onc(-c2ccccc2)c1-c1ccc(S(N)(=O)=O)cc1` as the compound, how does the “activity change, negative = cytotoxic” value read?
A: 13% (inactive)

Q: For `Cc1[nH]c(C)c(Cl)c(=O)c1Cl`, which “activity change, negative = cytotoxic” value is on record?
A: 7.83% [at 16.1 µM] (inactive)

Q: Which “activity change, negative = cytotoxic” value does the source give for `O=C(Cn1ccnc1[N+](=O)[O-])NCc1ccccc1` here?
A: 7.85% (inactive)

Q: For `CN(C/C=C/C#CC(C)(C)C)Cc1cccc2ccccc12`, which “activity change, negative = cytotoxic” value is on record?
A: 12.9% (inactive)

Q: For `CCS(=O)(=O)CCn1c([N+](=O)[O-])cnc1C`, which “activity change, negative = cytotoxic” value is on record?
A: 4.1% (inactive)

Q: Which “activity change, negative = cytotoxic” value does the source give for `Cc1ccc2c(c1)c1c3n2CCNC3CCC1` (stereo not given) here?
A: 9.09% (inactive)

Q: For `C=CCOc1ccccc1OCC(O)CNC(C)C` (stereo not given), which “activity change, negative = cytotoxic” value is on record?
A: 5.13% (inactive)

Q: Which “activity change, negative = cytotoxic” value does the source give for `O=C(O)c1ccccc1OP(=O)(O)O` here?
A: 2.05% (inactive)

Q: With `CCCOC(=O)c1ccc(N)cc1` as the compound, how does the “activity change, negative = cytotoxic” value read?
A: 6.48% (inactive)

Q: For `C[C@H]1COc2c(C3(N)CC3)c(F)cc3c(=O)c(C(=O)O)cn1c23`, which “activity change, negative = cytotoxic” value is on record?
A: 13.8% (inactive)

Q: Which “activity change, negative = cytotoxic” value does the source give for `CCN[C@H]1CN(CCCOC)S(=O)(=O)c2sc(S(N)(=O)=O)cc21` here?
A: 5.7% (inactive)

Q: For `CC(=O)Nc1ccccc1`, which “activity change, negative = cytotoxic” value is on record?
A: 5.38% (inactive)

Q: For `O=C1c2ccccc2S(=O)(=O)N1CCCCN1CCN(c2ncccn2)CC1`, which “activity change, negative = cytotoxic” value is on record?
A: 11% (inactive)

Q: Which “activity change, negative = cytotoxic” value does the source give for `CC(=O)N[C@@H](CC(C)C)C(=O)O` here?
A: 8.23% (inactive)

Q: For `COc1cc(C(=O)NCCCCCC(=O)O)cc(OC)c1OC`, which “activity change, negative = cytotoxic” value is on record?
A: 11.6% (inactive)

Q: Which “activity change, negative = cytotoxic” value does the source give for `CC(=O)OCC(COC(C)=O)OC(C)=O` here?
A: 4.82% (inactive)

Q: Which “activity change, negative = cytotoxic” value does the source give for `CC(=O)[C@@]1(O)CC[C@H]2[C@@H]3C[C@H](C)C4=CC(=O)C=C[C@]4(C)[C@@]3(F)[C@@H](O)C[C@@]21C` here?
A: -5.47% (inactive)

Q: With `CN1CCN(C(=O)C2CCCCC2)CC1` as the compound, how does the “activity change, negative = cytotoxic” value read?
A: 0.469% (inactive)

Q: Which “activity change, negative = cytotoxic” value does the source give for `Cc1c(C(=O)NCCO)[n+](=O)c2ccccc2n1[O-]` here?
A: 5.1% (inactive)

Q: Which “activity change, negative = cytotoxic” value does the source give for `CC[C@]12CCCN3CCc4c(n(c5ccccc45)[C@@](O)(C(=O)OC)C1)[C@@H]32` here?
A: 6.44% (inactive)

Q: Which “activity change, negative = cytotoxic” value does the source give for `O=C(c1ccccc1)C(O)c1ccccc1` (stereo not given) here?
A: -3.15% (inactive)

Q: Which “activity change, negative = cytotoxic” value does the source give for `CC(=O)SC[C@@H](Cc1ccccc1)C(=O)NCC(=O)OCc1ccccc1` here?
A: 8.57% (inactive)

Q: With `CCCCC1(COC(=O)CCC(=O)O)C(=O)N(c2ccccc2)N(c2ccccc2)C1=O` as the compound, how does the “activity change, negative = cytotoxic” value read?
A: -3.26% (inactive)

Q: For `CC(=O)Nc1ccc(C(=O)O)cc1`, which “activity change, negative = cytotoxic” value is on record?
A: 14.1% (inactive)

Q: For `CO[C@@]1(NC(=O)C(C(=O)O)c2ccc(O)cc2)C(=O)N2C(C(=O)O)=C(CSc3nnnn3C)CO[C@@H]21` (stereo not given in full), which “activity change, negative = cytotoxic” value is on record?
A: 6.02% (inactive)
